The nature of test [1]: Cryptococcus neoformans growth inhibition, dose response, Alamar Blue, cherry-picks (AID 686998;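 active = falling signal with fitted half-maximal potency no higher than twice the top valid tested dose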).
Test [2] is described as follows: HepG2 cell cytotoxicity, dose response, cytotoxicity control, cherry-picks, set 2 (AID 687002).
Test [3] in a line: HeLa cell cytotoxicity, dose response, cytotoxicity control, ATP luminescence, cherry-pick samples (AID 687004;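 active = a fitted half-maximal concentration no higher than twice the top valid tested dose, with signal falling as cells die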;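 also: 0% = neutral control median and -100% = staurosporine 10 µM control median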).
The nature of test [4]: inducers of Cryptococcus neoformans cell lysis, dose response, AK release luminescence, cherry-picks (AID 687000;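 active = fitted dose curve reaches 40% lysis signal rise at or below the highest valid concentration tested for that sample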;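 also: luminescent detection of adenylate kinase leaking from lysed yeast; 0% = median neutral control signal and 100% = double that signal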).
A short description of test [5]: cytotoxicity in PAX8-dependent RMG-1 cells, dose response, cell-based, cherry-pick (AID 687029;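 active = signal drop whose fitted half-maximal concentration is at most twice the top valid dose, in every test run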;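 also: cells exposed to compound for 96 hours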).
A short description of test [6]: cytotoxicity in IOSE-T80 ovarian epithelial cells, dose response, selectivity assay for PAX8 inhibitor project, cell-based, cherry-pick (AID 687032;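 active = fitted half-maximal concentration for viability loss no higher than twice the top valid dose, in every repeat run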;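 also: cells exposed to compound for 96 h before reading; 0% = neutral control wells and -100% = 2 µM mitoxantrone kill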).
The nature of test [7]: inhibitors of CMV-promoter luciferase reporter, dose response, counter-screen for Pax8 inhibitor project, cell-based, HEK293, luminescence, dry powder (AID 743020;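 active = signal-lowering compounds whose fitted half-maximal concentration is at or below twice the top tested dose in every run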;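 also: HEK293 cells stably expressing the CMV luciferase reporter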). Background: A reporter such as luciferase makes a cellular process visible.
Test [8] is described as follows: non-specific cell cytotoxicity, dose response, cytotoxicity control for PAX8 inhibitor project, plate reader, dry powder samples (AID 743021; call rule not given here).
Test [9] is described as follows: IGROV1 ovarian cancer cell cytotoxicity, dose response, PAX8 inhibitor project, plate reader, dry powder samples (AID 743043; call rule not given here;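 also: more negative means fewer viable cells or more cytotoxicity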).
Test [10] is described as follows: NIH:OVCAR-3 ovarian cancer cell cytotoxicity, dose response, PAX8 inhibitor project, plate reader, dry powder samples (AID 743044; call rule not given here). Conditions: max activity: at 35 µM, hits give low values unless noted.
Test [11] is described as follows: IOSE-T80 ovarian epithelial cell cytotoxicity, dose response, cytotoxicity control for PAX8 inhibitor project, plate reader, dry powder samples (AID 743045; call rule not given here;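 also: 0% = neutral control median and -100% = positive control median; more negative values mean more cell killing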).
Test [12] in a line: cytotoxicity in OVCAR8 ovarian cancer cells, dose response, PAX8 project, cell-based, plate reader, dry powder samples (AID 743197; call rule not given here).

This is an account of results in PubChem BioAssay.

Entries with a potency or affinity are not part of this list. Records with an inconclusive call do not appear. Values without a mark were called inactive. Activity calls are given as the source filed them.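 The calls were made as follows, unless noted: active = a dose-response fit showing signal loss, with half-maximal concentration no higher than twice the top tested dose; inconclusive = flat fit between 30% and 70% signal loss, or poor fit; inactive = the rest.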

For `Cc1cccc(C)c1NC(=O)CN(C)C(=O)C1CC1C` (stereo not drawn), the compound was classed as inactive in test [1], in [2] and in [3].

In the case of `N#Cc1ccc(C23CC4(C2)[C@H](CN(Cc2ccc(C(F)(F)F)cc2)[C@@H]4c2ccccc2)C3c2ccc(C(F)(F)F)cc2)cc1` (stereo partly drawn), the result in test [1], in test [2] and in [3] was inactive.

`C[C@H]1CN([C@@H](C)CO)C(=O)c2cc(-c3ccc(F)cc3)cnc2O[C@@H]1CN(C)CC1CCCCC1`: the call in [1], in test [2] and in [3] was inactive.

Take `CC(C)CC#Cc1cnc2c(c1)C(=O)N([C@H](C)CO)C[C@H](C)[C@H](CN(C)C(=O)c1cccnc1)O2`: the call in [1], in test [2] and in test [3] was inactive.

Consider `CNC[C@@H]1OCCCC[C@@H](C)Oc2ccc(NC(=O)Nc3ccc4c(c3)OCO4)cc2C(=O)N([C@H](C)CO)C[C@@H]1C`, for which the outcome in test [1], in test [2] and in test [3] was inactive.

As for `C[C@H]1CN([C@@H](C)CO)C(=O)c2cccc(NS(=O)(=O)c3ccc(Cl)cc3)c2O[C@@H]1CN(C)CC1CC1`, the outcome in test [1], in [2] and in test [3] was inactive.

`CNC[C@@H]1OCCCC[C@@H](C)Oc2ccc(NS(=O)(=O)c3ccc(Cl)cc3)cc2C(=O)N([C@H](C)CO)C[C@H]1C`: the result in test [1], in [2] and in [3] was inactive.

Take `Cc1ccc(C2CCN(C(=S)NC3CCCCC3)C2)cc1` (stereo not drawn): the call in test [4], in [2] and in test [3] was inactive.

As to `COc1cccc(NC(=O)N2C[C@H](O)COC[C@H]3O[C@@H](CC(=O)NCc4ccccc4F)CC[C@@H]32)c1`, the outcome in test [1], in [2] and in test [3] was inactive.

For `O=C(CC1CC1)N1[C@@H]2CN(S(=O)(=O)c3ccccc3)c3ccccc3[C@@H]2[C@@H]1CO`, the outcome in test [1] and in test [3] was inactive.

As for `Cc1noc(C)c1NC(=O)Nc1ccc2c(c1)C(=O)N([C@@H](C)CO)C[C@H](C)[C@H](CN(C)S(=O)(=O)c1ccc(Cl)cc1)O2`, the result in test [1], in test [2] and in [3] was inactive.

For `CC(=O)c1sc(NC(=O)c2cc(-c3ccccc3)nn2-c2ccccc2)nc1C`, the result in test [4] and in [2] was inactive.

With `O=C(C1CCOCC1)N1C[C@H]2[C@@H](c3ccccc31)[C@@H](CO)N2Cc1ccccc1Cl`, the result in [4] and in test [2] was inactive.

As for `Cc1ccc(-n2ncc3c(SCC(N)=O)ncnc32)cc1C`, the compound was called inactive in test [4] and in [2].

As for `C/C=C/c1ccc([C@@H]2[C@H]3CN(C(=O)Nc4ccc(OC)cc4)CCCCN3[C@H]2CO)cc1`, the call in test [4] and in test [2] was inactive.

Turning to `Cc1ccc(NC(=S)Nc2ccc(Cl)c(Cl)c2)c(OC(F)F)c1`, the compound was called inactive in [4] and in [2].

On to `COc1cc(NC(=O)CN2CCN(S(=O)(=O)c3ccc(C(C)C)cc3)CC2)cc(OC)c1`, for which the call in test [4], in [2] and in test [3] was inactive.

In the case of `C[C@@H]1CCCCO[C@H](CN(C)Cc2ccccc2)[C@H](C)CN([C@@H](C)CO)C(=O)c2cc(NS(=O)(=O)c3cccs3)ccc2O1`, the compound was classed as inactive in [4], in [2] and in [3].

As for `Cc1ccc2cc(NC(=O)c3ccccc3)ccc2n1`, the call in test [4] and in test [2] was inactive.

With `CC(=O)c1sc(NC(=O)C2(F)C(F)(F)C(F)(F)C(F)(F)C(F)(F)C2(F)F)nc1C`, the compound was called inactive in test [4] and in test [2].

For the compound `COc1cccc(S(=O)(=O)N(C)C[C@@H]2OCc3ccccc3-c3ccccc3C(=O)N([C@@H](C)CO)C[C@@H]2C)c1`, the call in [1], in [2], in test [3], in test [5], in test [6] and in [7] was inactive. The outcome in test [8], in [9], in [11] and in test [12] was inactive. Besides, the max activity in test [10] is -40.1% [at 8 µM, hits give low values].

Take `Cc1ccc(N2CCN(C(CCc3ccccc3)C(=O)Nc3c(C)cccc3C)CC2)cc1` (stereo not drawn): the compound was classed as inactive in test [4] and in test [2].

With `CN1CCN(CCCNC(=O)c2ccc(/C=C3\Oc4ccccc4N(Cc4ccccc4F)C3=O)cc2)CC1`, the compound was called inactive in [4] and in [2].

As to `CCCC[C@@H]1CNC(=S)N1CCc1cccc(F)c1`, the result in test [4], in test [2] and in [3] was inactive.

In the case of `C[C@H](CO)N1C[C@H](C)[C@@H](CN(C)C(=O)c2ccncc2)OCCCC[C@H](C)Oc2ccc(NC(=O)Cc3ccccc3)cc2C1=O`, the result in test [1], in [2] and in [3] was inactive.

As for `Cc1cccc(NC(=S)NN(Cc2ccccc2)c2ccccc2)c1C`, the result in [4] and in test [2] was inactive.

For the compound `CC(NC(=O)COc1ccccc1Cl)c1ccccc1` (stereo not drawn), the compound was classed as inactive in test [4], in [2] and in test [3].

Regarding `Cc1noc(C)c1S(=O)(=O)Nc1ccc2c(c1)CC(=O)N([C@H](C)CO)C[C@H](C)[C@@H](CN(C)S(=O)(=O)c1cn(C)cn1)O2`, the outcome in [1], in test [2] and in test [3] was inactive.

For the compound `CC(C)NC(=O)Nc1ccc2c(c1)CC(=O)N([C@H](C)CO)C[C@H](C)[C@@H](CN(C)C(=O)Nc1ccc3c(c1)OCO3)O2`, the outcome in [4] and in [2] was inactive.

On to `C[C@H]1CN([C@@H](C)CO)S(=O)(=O)c2ccc(Br)cc2O[C@@H]1CN(C)C(=O)CCN1CCCCC1`, for which the result in test [1], in test [2] and in [3] was inactive.

In the case of `C(=Nn1cnnc1)c1ccc2c(c1)CCC2`, the outcome in test [4] and in test [2] was inactive.
